Where two headings read alike, the source gives them in different places.
Tests used:
Set-up in all cases: species or system human, MV4-11 + K-562 + COLO205 + SK-N-BE2 + OVCAR-8
[1] = tested on: CAMKK2; conditions: read-out: apparent Kd, compound concentrations: 100 nM and 1000 nM (sheet 'Samples'), n = 1
[2] = tested on: LATS1; conditions: read-out: apparent Kd, compound concentrations: 100 nM and 1000 nM (sheet 'Samples'), n = 1
[3] = tested on: MARK2; conditions: read-out: apparent Kd, compound concentrations: 100 nM and 1000 nM (sheet 'Samples'), n = 1
[4] = tested on: MARK3; conditions: read-out: apparent Kd, compound concentrations: 100 nM and 1000 nM (sheet 'Samples'), n = 1
[5] = tested on: PKN1; conditions: read-out: apparent Kd, n = 1
[6] = tested on: PRKACB; conditions: read-out: apparent Kd, n = 1
[7] = tested on: RPS6KA3; conditions: read-out: apparent Kd, compound concentrations: 100 nM and 1000 nM (sheet 'Samples'), n = 1
[8] = tested on: TBK1; conditions: read-out: apparent Kd, compound concentrations: 100 nM and 1000 nM (sheet 'Samples'), n = 1
[9] = tested on: DYNC1LI1; conditions: read-out: apparent Kd, compound concentrations: 100 nM and 1000 nM (sheet 'Samples'), n = 1
[10] = tested on: PRKDC; conditions: read-out: apparent Kd; compound concentrations:100 nM and 1000 nM (sheet 'Samples'); n = 1
[11] = tested on: T1, T10; conditions: read-out: apparent Kd; compound concentrations:100 nM and 1000 nM (sheet 'Samples'); n = 1
T1 construct: gene NAT10

[12] = tested on: RAB14; conditions: read-out: apparent Kd, n = 1
[13] = tested on: MAP3K6; conditions: read-out: apparent Kd, compound concentrations: 100 nM and 1000 nM (sheet 'Samples'), n = 1
[14] = tested on: WEE1; conditions: read-out: apparent Kd, n = 1
[15] = tested on: CAMK4; conditions: read-out: apparent Kd, n = 1
[16] = tested on: PKM; conditions: read-out: apparent Kd, compound concentrations: 100 nM and 1000 nM (sheet 'Samples'), n = 1
[17] = tested on: DCK; conditions: read-out: apparent Kd, n = 1
[18] = tested on: PRKCI; conditions: read-out: apparent Kd, n = 1
[19] = tested on: TUBB6; conditions: read-out: apparent Kd, n = 1
[20] = tested on: CDK10; conditions: read-out: apparent Kd, n = 1
[21] = compound concentrations:100 nM and 1000 nM (sheet 'Samples')

## O=C1N=C(NCc2cccs2)SC1Cc1ccc2ncccc2c1 (stereo not shown) [RO4629078-000]
[1]; CATDS: 1.0556199661625101E-2
  potency estimated from few doses: 586 nM
[2]; CATDS: 8.7867541844469099E-3
  potency estimated from few doses: 953 nM
[3]; CATDS: 7.7790140637755802E-3
  potency estimated from few doses: 1430 nM
[4]; CATDS: 8.2190831573709308E-3
  potency estimated from few doses: 1180 nM
[5]; compound concentrations: 100 nM and 1000 nM (sheet 'Samples'), CATDS: 8.6120949637054304E-3
  potency estimated from few doses: 1010 nM
[6]; compound concentrations: 100 nM and 1000 nM (sheet 'Samples'), CATDS: 8.4250069561530305E-3
  potency estimated from few doses: 1080 nM
[7]; CATDS: 8.4062550540876194E-3
  potency estimated from few doses: 1090 nM
[8]; CATDS: 7.6855251717376097E-3
  potency estimated from few doses: 1490 nM

## COc1cc(Nc2nccc(N3CCC(NC(=O)C4COc5ccccc5O4)C3)n2)cc(OC)c1OC (stereo not shown) [GSK1379761A]
[9]; CATDS: 0.20239822738500499
  potency estimated from few doses: 2020 nM

## Cc1cccc(-c2cc(-c3c[nH]nc3-c3ccccn3)ccn2)c1 [GW679395X]
[10]
  potency estimated from few doses: 1130 nM
[11]
  potency estimated from few doses: 1940 nM

## COc1cccc(-n2ncc3c(N/N=C/c4ccc(C(=O)NCCN(C)C)cc4)ncnc32)c1.Cl [GW784307A]
[1]; CATDS: 2.5303732707076199E-2
  potency estimated from few doses: 2120 nM

## COc1ccc(Nc2nccc(N3CCC(NC(=O)Nc4ccc5c(c4)OCO5)C3)n2)cc1 (stereo not shown) [GSK1379745A]
[12]; compound concentrations: 100 nM and 1000 nM (sheet 'Samples'), CATDS: 3.8007636055388601E-2
  potency estimated from few doses: 1680 nM

## CN1C(=O)c2ccccc2N(C)c2nc(Nc3cnn(C4CCNCC4)c3)ncc21 [XMD-17-51]
[3]; CATDS: 1.3481113896194E-2
  potency estimated from few doses: 2050 nM
[4]; CATDS: 1.4488422936038499E-2
  potency estimated from few doses: 1430 nM

## CNC1=NC(=O)/C(=C/c2ccc3ncccc3c2)S1 [RO4595949-000]
[13]; CATDS: 5.3158736559022798E-2
  potency estimated from few doses: 1510 nM

## CCN(CC)CCOc1ccc(Nc2ncc3cc(-c4c(Cl)cccc4Cl)c(=O)n(C)c3n2)cc1 [SB-601273]
[14]; [21]
  potency estimated from few doses: 171 nM

## CN1CCN(Cc2ccc(-c3ccc4c(Nc5ccc(Oc6ccccn6)cc5)ccnc4c3)o2)CC1 [GW567140X]
[15]; compound concentrations: 100 nM and 1000 nM (sheet 'Samples'), CATDS: 3.2094924147275203E-2
  potency estimated from few doses: 2000 nM
[16]; CATDS: 3.4326075880393901E-2
  potency estimated from few doses: 1520 nM

## O=S(=O)(CCOCc1ccc(-c2ccc3ncnc(Nc4ccc(OCc5cccc(F)c5)c(Cl)c4)c3c2)o1)c1ccccc1 [GW615311X]
[17]; compound concentrations: 100 nM and 1000 nM (sheet 'Samples'), CATDS: 2.31641141582303E-2
  potency estimated from few doses: 2110 nM
[13]; CATDS: 2.8394321566467099E-2
  potency estimated from few doses: 1310 nM
[18]; compound concentrations: 100 nM and 1000 nM (sheet 'Samples'), CATDS: 2.29472037028754E-2
  potency estimated from few doses: 2160 nM
[19]; compound concentrations: 100 nM and 1000 nM (sheet 'Samples'), CATDS: 2.6696132806602001E-2
  potency estimated from few doses: 1500 nM

## CN1CCN(Cc2ccc(NC(=O)Nc3ccc(N(C)c4ccnc(Nc5ccc(CS(C)(=O)=O)cc5)n4)cc3)cc2)CC1.Cl [GW827654A]
[20]; compound concentrations: 100 nM and 1000 nM (sheet 'Samples'), CATDS: 3.5844771224848297E-2
  potency estimated from few doses: 1570 nM

## N#Cc1cccc(Nc2nccc(-c3cnn4ncccc34)n2)c1 [GW778894X]
[20]; [21]
  potency estimated from few doses: 405 nM

## Fc1ccc(-c2c(-c3ccncc3)[nH]c3nccnc23)cc1 [RO1155697-000]
[15]; [21]
  potency estimated from few doses: 1550 nM

## CNC(=O)c1ccccc1Nc1nc(Nc2cccc(CS(C)(=O)=O)c2)ncc1C.O=CO [GSK1520489A]
[2]; CATDS: 9.9587793654228995E-3
  potency estimated from few doses: 1340 nM
[7]; CATDS: 1.12432401151655E-2
  potency estimated from few doses: 768 nM
[8]; CATDS: 1.25946113140399E-2
  potency estimated from few doses: 504 nM
[14]; compound concentrations: 100 nM and 1000 nM (sheet 'Samples'), CATDS: 2.0722471674581099E-2
  potency estimated from few doses: 127 nM

## Nc1nc(N)c2nc(-c3ccccc3)[nH]c2n1 [SKF-12778]
[17]; [21]
  potency estimated from few doses: 1720 nM
[6]; [21]
  potency estimated from few doses: 1790 nM
[10]
  potency estimated from few doses: 716 nM
[12]; [21]
  potency estimated from few doses: 1300 nM
[11]
  potency estimated from few doses: 1130 nM
[19]; [21]
  potency estimated from few doses: 1770 nM

## Fc1cccc(COc2ccc(Nc3ncncc3C#Cc3ccccc3)cc2Cl)c1 [GW651576X]
[9]; CATDS: 4.5527640720115801E-2
  potency estimated from few doses: 2220 nM

## Cc1[nH]nc2c1N=C(c1ccccc1Cl)c1cc([N+](=O)[O-])ccc1N2 [RO0274406-000]
[16]; CATDS: 7.8896221929170104E-2
  potency estimated from few doses: 922 nM

## COc1ccc(C2=NC(c3ccc(Cl)cc3F)C(C(=O)Nc3ccc4[nH]ncc4c3)=C(C)N2)cn1.O=C(O)C(F)(F)F (stereo not shown) [GSK534913A]
[5]; [21]
  potency estimated from few doses: 2050 nM

## Nc1c(C(=O)c2ccccc2)cnn1-c1ccc(F)cc1 [RO1151246-000]
[18]; [21]
  potency estimated from few doses: 2030 nM

— publication PMC11062922 (Nature Chemical Biology, 2023)
